The campaign covered roughly 5,500 compounds. About 2,000 (36%) were called active. Roughly 18% stayed inconclusive and do not appear here. No stated cut-off is given here; in the data, active means normalized growth mostly below about 0.91 (no sharp cut-off); inconclusive means no clear call, values can overlap the other calls; inactive means mostly above about 0.92. Some of the results follow.
Assay: chemical genetic growth profiling, strain panel (AID 1159580);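 further: tested at 20 µM; growth read once vehicle control cultures reached saturation at 30 °C; 1 = growth at the plate median or of vehicle wells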
Details: growth OD

Measured: normalized growth

COc1c(O)cccc1O
inactive: S. cerevisiae deletion strains, locus YJL187C, strain SWE1, stronger effect = lower value 1.02 | S. cerevisiae deletion strains, locus YJR043C, strain POL32, stronger effect = lower value 1.03 | S. cerevisiae deletion strains, locus YJR066W, strain TOR1, stronger effect = lower value 0.977 | S. cerevisiae deletion strains, locus YJR075W, strain HOC1, stronger effect = lower value 1.02 | S. cerevisiae deletion strains, locus YKL009W, strain mrt4, stronger effect = lower value 1.05 | S. cerevisiae deletion strains, locus YKL068W, stronger effect = lower value 0.99 | S. cerevisiae deletion strains, locus YKL085W, strain MDH1 (second series), stronger effect = lower value 1.01 | S. cerevisiae deletion strains, locus YKL085W, strain MDH1, stronger effect = lower value 1.01 | S. cerevisiae deletion strains, locus YKL160W, strain elf1, stronger effect = lower value 1.01 | S. cerevisiae deletion strains, locus YKR001C, strain vps1, stronger effect = lower value 1.08 | S. cerevisiae deletion strains, locus YKR026C, strain gcn3, stronger effect = lower value 1.02 | S. cerevisiae deletion strains, locus YKR091W, strain srl3, stronger effect = lower value 1.02 | S. cerevisiae deletion strains, locus YLL001W, strain dnm1, stronger effect = lower value 1.03 | S. cerevisiae deletion strains, locus YLL026W, stronger effect = lower value 1.02 | S. cerevisiae deletion strains, locus YLL041C, strain sdh2, stronger effect = lower value 1.02 | S. cerevisiae deletion strains, locus YLR027C, strain aat2, stronger effect = lower value 1.01 | S. cerevisiae deletion strains, locus YLR039C, strain RIC1, stronger effect = lower value 1.11 | S. cerevisiae deletion strains, locus YLR058C, strain SHM2, stronger effect = lower value 1.03 | S. cerevisiae deletion strains, locus YLR102C, strain apc9, stronger effect = lower value 1 | S. cerevisiae deletion strains, locus YLR113W, strain HOG1, stronger effect = lower value 1.04 | S. cerevisiae deletion strains, locus YLR221C, strain rsa3, stronger effect = lower value 1.03 | S. cerevisiae deletion strains, locus YLR258W, strain gsy2, stronger effect = lower value 1.02 | S. cerevisiae deletion strains, locus YLR262C, strain YPT6 (second series), stronger effect = lower value 1.03 | S. cerevisiae deletion strains, locus YLR268W, strain sec22, stronger effect = lower value 1.05 | S. cerevisiae deletion strains, locus YLR320W, strain mms22, stronger effect = lower value 1.04 | S. cerevisiae deletion strains, locus YLR330W, strain CHS5, stronger effect = lower value 1.01 | S. cerevisiae deletion strains, locus YLR342W, strain FKS1, stronger effect = lower value 1.03 | S. cerevisiae deletion strains, locus YLR357W, strain rsc2, stronger effect = lower value 1.03 | S. cerevisiae deletion strains, locus YLR370C, strain arc18, stronger effect = lower value 1.02 | S. cerevisiae deletion strains, locus YLR371W, strain rom2, stronger effect = lower value 1.03 | S. cerevisiae deletion strains, locus YLR384C, strain iki3, stronger effect = lower value 1.01 | S. cerevisiae deletion strains, locus YLR418C, strain cdc73, stronger effect = lower value 1.1 | S. cerevisiae deletion strains, locus YML016C, strain PPZ1, stronger effect = lower value 1.01 | S. cerevisiae deletion strains, locus YML032C, strain rad52, stronger effect = lower value 1.01 | S. cerevisiae deletion strains, locus YML120C, strain ndi1, stronger effect = lower value 1.01 | S. cerevisiae deletion strains, locus YML124C, strain tub3, stronger effect = lower value 1 | S. cerevisiae deletion strains, locus YMR058W, strain fet3, stronger effect = lower value 1.03 | S. cerevisiae deletion strains, locus YMR078C, strain ctf18, stronger effect = lower value 1.02 | S. cerevisiae deletion strains, locus YMR125W, strain sto1, stronger effect = lower value 1.01 | S. cerevisiae deletion strains, locus YMR129W, stronger effect = lower value 1.02 | S. cerevisiae deletion strains, locus YMR205C, strain PFK2, stronger effect = lower value 1.03 | S. cerevisiae deletion strains, locus YMR223W, strain ubp8, stronger effect = lower value 1.03 | S. cerevisiae deletion strains, locus YMR231W, strain pep5, stronger effect = lower value 1 | S. cerevisiae deletion strains, locus YMR307W, strain GAS1, stronger effect = lower value 1.13 | S. cerevisiae deletion strains, locus YNL067W, strain RPL9B, stronger effect = lower value 0.97 | S. cerevisiae deletion strains, locus YNL071W, strain lat1, stronger effect = lower value 1.03 | S. cerevisiae deletion strains, locus YNL153C, strain GIM3, stronger effect = lower value 1.02 | S. cerevisiae deletion strains, locus YNL183C, strain NPR1, stronger effect = lower value 0.984 | S. cerevisiae deletion strains, locus YNL209W, strain ssb2, stronger effect = lower value 1.01 | S. cerevisiae deletion strains, locus YNL233W, strain BNI4, stronger effect = lower value 1.03 | S. cerevisiae deletion strains, locus YNL248C, strain rpa49, stronger effect = lower value 1.04 | S. cerevisiae deletion strains, locus YNL250W, strain rad50, stronger effect = lower value 1.05 | S. cerevisiae deletion strains, locus YNL271C, strain bni1, stronger effect = lower value 1.02 | S. cerevisiae deletion strains, locus YNL298W, strain CLA4, stronger effect = lower value 1.03 | S. cerevisiae deletion strains, locus YNL307C, strain MCK1, stronger effect = lower value 1.01 | S. cerevisiae deletion strains, locus YNL322C, strain KRE1 (second series), stronger effect = lower value 1.02 | S. cerevisiae deletion strains, locus YNL322C, strain KRE1, stronger effect = lower value 0.99 | S. cerevisiae deletion strains, locus YNR049C, strain mso1, stronger effect = lower value 1.02 | S. cerevisiae deletion strains, locus YNR052C, strain pop2, stronger effect = lower value 1.04 | S. cerevisiae deletion strains, locus YOL012C, strain htz1 0.853 | S. cerevisiae deletion strains, locus YOL147C, strain pex11, stronger effect = lower value 0.999 | S. cerevisiae deletion strains, locus YOR001W, strain rrp6, stronger effect = lower value 1.02 | S. cerevisiae deletion strains, locus YOR061W, strain CKA2, stronger effect = lower value 1.01 | S. cerevisiae deletion strains, locus YOR069W, strain VPS5, stronger effect = lower value 0.996 | S. cerevisiae deletion strains, locus YOR070C, strain gyp1, stronger effect = lower value 1.01 | S. cerevisiae deletion strains, locus YOR080W, strain dia2, stronger effect = lower value 1.03 | S. cerevisiae deletion strains, locus YOR083W, strain WHI5, stronger effect = lower value 1.03 | S. cerevisiae deletion strains, locus YOR106W, strain vam3, stronger effect = lower value 1.06 | S. cerevisiae deletion strains, locus YOR136W, strain idh2, stronger effect = lower value 1.02 | S. cerevisiae deletion strains, locus YOR144C, strain elg1, stronger effect = lower value 1.01 | S. cerevisiae deletion strains, locus YOR184W, strain ser1, stronger effect = lower value 1.06 | S. cerevisiae deletion strains, locus YOR231W, strain MKK1, stronger effect = lower value 1.03 | S. cerevisiae deletion strains, locus YOR265W, strain rbl2, stronger effect = lower value 1.01 | S. cerevisiae deletion strains, locus YOR270C, strain vph1, stronger effect = lower value 1.13 | S. cerevisiae deletion strains, locus YOR290C, strain snf2, stronger effect = lower value 1.03 | S. cerevisiae deletion strains, locus YOR316C, strain cot1, stronger effect = lower value 1 | S. cerevisiae deletion strains, locus YPL051W, strain arl3, stronger effect = lower value 0.998 | S. cerevisiae deletion strains, locus YPL078C, strain atp4, stronger effect = lower value 1.03 | S. cerevisiae deletion strains, locus YPL106C, strain sse1, stronger effect = lower value 1.04 | S. cerevisiae deletion strains, locus YPL240C, strain hsp82, stronger effect = lower value 1.02 | S. cerevisiae deletion strains, locus YPL256C, strain CLN2, stronger effect = lower value 1.01 | S. cerevisiae deletion strains, locus YPR119W, strain clb2, stronger effect = lower value 1.01 | S. cerevisiae deletion strains, locus YPR141C, strain kar3, stronger effect = lower value 1.01 | S. cerevisiae deletion strains, locus YPR163C, strain tif3, stronger effect = lower value 1.03 | S. cerevisiae deletion strains, locus YPR167C, strain met16, stronger effect = lower value 1.04 | S. cerevisiae deletion strains, strain wtn01, stronger effect = lower value 1.04 | S. cerevisiae strains, strain wild type, stronger effect = lower value 1

— PubChem BioAssay AID1159580 (chemical genetic matrix, 2015)
